Measurements taken from the supplement of paper PMC11732987, “Enantioselective OTUD7B fragment discovery through chemoproteomics screening and high-throughput optimisation” (Communications Chemistry, 2025).

Assays:
Assay in all cases: log2 ratio of Biotin-Ahx-Ub-VS probe labelling (compound/DMSO); higher = less target engagement, active = hit call of the paper (q ≤ 0.05, log2 ratio ≤ -1)
Conditions in all cases: treatment time: 3 h
[1] = compound: CCC1N(CCc2sccc12)C(=O)CCl
Summary of the method: (§1)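 Compound at 50 or 200 µM, or DMSO, was applied for 3 h in triplicate to HEK293T lysate (495 µg per sample, Tris/CHAPS/IGEPAL buffer with protease inhibitors), after which Biotin-Ahx-Ub-VS was added at 0.5 µM final for 1 h. The labelled DUBs were pulled down with NeutrAvidin, digested with LysC and trypsin, and run by diaPASEF LC-MS/MS. Ratios are averaged base-two logs of compound over DMSO from median-normalised label-free quantities by unpaired t-test, counting only proteins with at least 2 unique peptides.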

[2] = compound: CN1c2ccccc2C(CS1(=O)=O)NC(=O)CCl
Summary of the method: as §1

[3] = compound: Cl.ClCC(=O)N1CCc2ncncc2C1
Summary of the method: as §1

[4] = compound: Cl.Cn1ncc2C(CCCc12)NC(=O)CCl
Summary of the method: as §1

[5] = compound: ClCC(=O)NC1CCOc2ccccc12
Summary of the method: as §1

[6] = compound: ClCC(=O)NC1CCCc2ccccc12
Summary of the method: (§2)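 Each value is an average ratio of compound to vehicle, calculated by unpaired t-test. Lysate from HEK293T cells (495 µg per sample) was incubated in triplicate with compound over a concentration range or vehicle for 3 h and then with Biotin-Ahx-Ub-VS (0.5 µM final) for 1 h. Probe-labelled deubiquitinases were captured on NeutrAvidin, digested and run by diaPASEF LC-MS/MS, with Spectronaut label-free quantities normalised to the global median. Ratios are log2, and only proteins with at least two unique peptides were used.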

[7] = compound: ClCC(=O)N[C@@H]1CCCc2ccccc12
Summary of the method: as §2

[8] = compound: ClCC(=O)N[C@H]1CCCc2ccccc12
Summary of the method: as §2

[9] = compound: CCC1N(CCc2cc(OC)c(Cl)cc12)C(=O)CCl
Summary of the method: as §1

[10] = compound: CCCC1N(CCc2cc(OC)c(OC)cc12)C(=O)CCl
Summary of the method: as §1

[11] = compound: CN(Cc1cccc(Br)c1)C(=O)CCl
Summary of the method: as §1

[12] = compound: CN(Cc1ccccc1)C(=O)CCl
Summary of the method: as §1

[13] = compound: COc1ccc(CN(C)C(=O)CCl)cc1
Summary of the method: as §1

[14] = compound: COc1cccc(CN(CCCc2ccccc2)C(=O)CCl)c1
Summary of the method: as §1

[15] = compound: ClCC(=O)N1CCc2cc(Cl)c(Cl)cc2C1
Summary of the method: as §1

[16] = compound: ClCC(=O)N1CCc2nc(ncc2C1)-c1ccccc1
Summary of the method: as §1

[17] = compound: ClCC(=O)N1CCc2nocc2C1
Summary of the method: as §1

[18] = compound: ClCC(=O)N1CCc2scc(Br)c2C1
Summary of the method: as §1

[19] = compound: ClCC(=O)NC(C1CCCC1)c1cccs1
Summary of the method: as §1

Measured: log2 ratio of Biotin-Ahx-Ub-VS probe labelling

USP4 (UniProt Q13107)
Sequence of UniProt Q13107 (Q13107 whole entry): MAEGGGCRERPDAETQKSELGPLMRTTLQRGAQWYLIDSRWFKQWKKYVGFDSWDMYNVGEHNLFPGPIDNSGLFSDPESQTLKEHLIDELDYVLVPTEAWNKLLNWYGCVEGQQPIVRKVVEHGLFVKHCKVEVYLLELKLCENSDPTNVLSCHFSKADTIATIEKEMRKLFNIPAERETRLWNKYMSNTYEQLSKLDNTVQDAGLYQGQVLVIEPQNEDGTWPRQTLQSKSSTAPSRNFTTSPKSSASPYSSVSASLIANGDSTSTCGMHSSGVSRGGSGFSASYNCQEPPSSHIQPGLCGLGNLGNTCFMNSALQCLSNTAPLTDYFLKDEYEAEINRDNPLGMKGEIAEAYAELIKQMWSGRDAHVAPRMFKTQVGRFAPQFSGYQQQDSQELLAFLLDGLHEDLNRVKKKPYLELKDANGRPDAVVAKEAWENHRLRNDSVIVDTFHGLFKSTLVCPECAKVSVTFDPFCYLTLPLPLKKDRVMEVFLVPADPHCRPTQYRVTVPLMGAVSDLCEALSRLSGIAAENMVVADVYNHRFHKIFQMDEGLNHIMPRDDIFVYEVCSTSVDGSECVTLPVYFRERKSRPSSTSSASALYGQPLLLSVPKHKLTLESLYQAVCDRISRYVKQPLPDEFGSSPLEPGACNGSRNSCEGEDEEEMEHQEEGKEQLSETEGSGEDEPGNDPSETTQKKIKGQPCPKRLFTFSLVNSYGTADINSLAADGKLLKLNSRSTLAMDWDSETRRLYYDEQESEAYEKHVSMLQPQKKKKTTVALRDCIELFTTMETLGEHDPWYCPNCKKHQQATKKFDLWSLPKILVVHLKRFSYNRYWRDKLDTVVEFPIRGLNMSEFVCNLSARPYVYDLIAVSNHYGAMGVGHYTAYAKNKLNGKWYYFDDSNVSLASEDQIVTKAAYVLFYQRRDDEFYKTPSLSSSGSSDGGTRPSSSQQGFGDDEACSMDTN
inactive: [1]; compound concentration: 50uM -0.339 | [1]; compound concentration: 200uM -0.482 | [2]; compound concentration: 50uM -0.215 | [2]; compound concentration: 200uM 0.178 | [3]; compound concentration: 50uM -0.548 | [4]; compound concentration: 50uM -0.0561 | [4]; compound concentration: 200uM 0.256 | [5]; compound concentration: 50uM 0.078 | [5]; compound concentration: 200uM -0.359 | [6]; compound concentration: 0.78uM 0.169 | [6]; compound concentration: 1.56uM 0.0194 | [6]; compound concentration: 3.13uM 0.211 | [6]; compound concentration: 6.25uM 0.184 | [6]; compound concentration: 12.5uM 0.134 | [6]; compound concentration: 25uM 0.0663 | [6]; compound concentration: 50uM -0.0777 | [6]; compound concentration: 100uM -0.146 | [6]; compound concentration: 200uM 0.149 | [7]; compound concentration: 0.78uM 0.155 | [7]; compound concentration: 1.56uM 0.0643 | [7]; compound concentration: 3.13uM 0.0496 | [7]; compound concentration: 6.25uM -0.232 | [7]; compound concentration: 12.5uM -0.312 | [7]; compound concentration: 25uM 0.121 | [7]; compound concentration: 50uM -0.0633 | [7]; compound concentration: 100uM 0.0515 | [7]; compound concentration: 200uM -0.637 | [8]; compound concentration: 0.78uM 0.0773 | [8]; compound concentration: 1.56uM 0.0727 | [8]; compound concentration: 3.13uM 0.172 | [8]; compound concentration: 6.25uM -0.243 | [8]; compound concentration: 12.5uM 0.0883 | [8]; compound concentration: 25uM -0.0943 | [8]; compound concentration: 50uM 0.0929 | [8]; compound concentration: 100uM -0.0812 | [8]; compound concentration: 200uM -0.126 | [9]; compound concentration: 200uM 0.334 | [10]; compound concentration: 50uM -0.121 | [10]; compound concentration: 200uM -0.75 | [11]; compound concentration: 50uM -0.457 | [11]; compound concentration: 200uM 0.551 | [12]; compound concentration: 50uM -0.596 | [12]; compound concentration: 200uM -0.256 | [13]; compound concentration: 50uM -0.643 | [13]; compound concentration: 200uM 0.475 | [14]; compound concentration: 50uM 0.418 | [14]; compound concentration: 200uM -0.294 | [15]; compound concentration: 50uM 0.245 | [16]; compound concentration: 50uM 0.281 | [17]; compound concentration: 50uM -0.605 | [17]; compound concentration: 200uM 0.447 | [18]; compound concentration: 50uM 0.067 | [18]; compound concentration: 200uM -0.445 | [19]; compound concentration: 200uM -0.493
active: [3]; compound concentration: 200uM -1.33 | [9]; compound concentration: 50uM -1.04 | [15]; compound concentration: 200uM -1.88 | [16]; compound concentration: 200uM -1.65 | [19]; compound concentration: 50uM -1.38

EIF3H (UniProt O15372)
Sequence of UniProt O15372 (O15372 whole entry): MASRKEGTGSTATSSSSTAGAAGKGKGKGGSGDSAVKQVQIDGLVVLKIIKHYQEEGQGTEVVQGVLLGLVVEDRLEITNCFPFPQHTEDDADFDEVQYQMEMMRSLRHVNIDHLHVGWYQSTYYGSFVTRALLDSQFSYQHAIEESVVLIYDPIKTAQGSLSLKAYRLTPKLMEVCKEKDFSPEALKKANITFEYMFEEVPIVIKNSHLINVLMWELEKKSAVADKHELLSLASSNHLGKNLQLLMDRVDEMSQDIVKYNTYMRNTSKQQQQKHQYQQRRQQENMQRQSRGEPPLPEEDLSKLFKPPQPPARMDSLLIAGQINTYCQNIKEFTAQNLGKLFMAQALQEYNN
inactive: [1]; compound concentration: 50uM 4e-05 | [1]; compound concentration: 200uM -0.0195 | [2]; compound concentration: 50uM 0.0525 | [2]; compound concentration: 200uM 0.0675 | [3]; compound concentration: 50uM -0.0138 | [3]; compound concentration: 200uM -0.124 | [4]; compound concentration: 50uM -0.0892 | [4]; compound concentration: 200uM -0.0788 | [5]; compound concentration: 50uM 0.0209 | [5]; compound concentration: 200uM -0.0491 | [6]; compound concentration: 0.78uM -0.172 | [6]; compound concentration: 1.56uM 0.005 | [6]; compound concentration: 3.13uM 0.0821 | [6]; compound concentration: 6.25uM -0.12 | [6]; compound concentration: 12.5uM -0.146 | [6]; compound concentration: 25uM -0.153 | [6]; compound concentration: 50uM 0.125 | [6]; compound concentration: 100uM 0.0329 | [6]; compound concentration: 200uM -0.275 | [7]; compound concentration: 0.78uM -0.105 | [7]; compound concentration: 1.56uM 0.0364 | [7]; compound concentration: 3.13uM -0.02 | [7]; compound concentration: 6.25uM 0.0572 | [7]; compound concentration: 12.5uM 0.182 | [7]; compound concentration: 25uM -0.109 | [7]; compound concentration: 50uM 0.0801 | [7]; compound concentration: 100uM 0.0419 | [7]; compound concentration: 200uM 0.454 | [8]; compound concentration: 0.78uM 0.0712 | [8]; compound concentration: 1.56uM -0.0618 | [8]; compound concentration: 3.13uM -0.213 | [8]; compound concentration: 6.25uM 0.288 | [8]; compound concentration: 12.5uM 0.201 | [8]; compound concentration: 25uM 0.184 | [8]; compound concentration: 50uM 0.306 | [8]; compound concentration: 100uM -0.0743 | [8]; compound concentration: 200uM 0.179 | [9]; compound concentration: 50uM -0.165 | [9]; compound concentration: 200uM -0.139 | [10]; compound concentration: 50uM 0.00258 | [10]; compound concentration: 200uM 0.0942 | [11]; compound concentration: 50uM -0.0499 | [11]; compound concentration: 200uM -0.495 | [12]; compound concentration: 50uM -0.0247 | [12]; compound concentration: 200uM -0.0426 | [13]; compound concentration: 50uM -0.128 | [13]; compound concentration: 200uM 0.0275 | [14]; compound concentration: 50uM 0.0566 | [14]; compound concentration: 200uM 0.0114 | [15]; compound concentration: 50uM -0.344 | [15]; compound concentration: 200uM 0.309 | [16]; compound concentration: 50uM -0.162 | [16]; compound concentration: 200uM 0.025 | [17]; compound concentration: 50uM 0.0895 | [17]; compound concentration: 200uM -0.349 | [18]; compound concentration: 50uM -0.0247 | [18]; compound concentration: 200uM 0.0406 | [19]; compound concentration: 50uM -0.136 | [19]; compound concentration: 200uM 0.0107
